Measurements reported in PubChem BioAssay (NCATS).
Inconclusive results are not listed. Entries that show only a call come without a potency. The source made the active and inactive calls. The call rests on the fitted dose curve; tested in HEK293 reporter line.

Experiment: qHTS for Inhibitors of the Functional Ribonucleoprotein Complex (vRNP) of Lymphocytic Choriomeningitis Arenaviruses (LCMV): Viability assay - alamar blue signal for LCMV Primary Screen (AID 1347085); further: nearly all actives have a fitted effect of over 80% in size
Details: alamar blue viability counter-screen, LCMV vRNP screen cells; series mostly up to 57.5 µM

SMILES | Potency
CC12CCC(C1)C(C)(C)C2O (centres undefined) | inactive
Cc1c(-c2cccc3c(CCCOc4cccc5ccccc45)c(C(=O)O)n(Cc4cccnc4)c23)c(COc2ccc(N3CCN([S+](=O)([O-])N(C)C)CC3)cc2)nn1C | inactive
CCCCCc1ccco1 | inactive
CC1(C)O[C@H]2C[C@@H]3[C@H]4CCC5=CC(=O)C=C[C@]5(C)[C@@]4(F)[C@@H](O)C[C@]3(C)[C@]2(C(=O)CO)O1 | inactive
C[C@@H]1NC(=O)N[C@@H]1CCCCCC(=O)O | inactive
CC1=CC(=O)CCC1 | inactive
Nc1ccn([C@@H]2O[C@H](CO)[C@@H](OP(=O)(O)O)[C@H]2O)c(=O)n1 | inactive
CC(C)CNC(=O)/C=C/C=C/CCCCCC/C=C/c1ccc2c(c1)OCO2 | inactive
CC1=CC2OC3CC4OC(=O)C=CC=CC(C(C)O)OCC(O)C5(C)OC5C(=O)OCC2(CC1O)C4(C)C31CO1 (centres undefined) | inactive
O=C(O)c1cc(N(Cc2ccccc2O)Cc2ccccc2O)ccc1O | inactive
CC1=CC(=O)/C(=C(/C)O)C(=O)O1 | inactive
Fc1ccc(C(c2ccc(F)cc2)N2CCN(CC=Cc3ccccc3)CC2)cc1 | inactive
CC(C)C(=O)COc1c2occc2cc2ccc(=O)oc12 | inactive
CCCCC/C=C/CC(=O)OC | inactive
O=C(c1ccccc1)N1CCCCC1 | inactive
COc1ccc(-c2coc3cc(OC(C)=O)c(OC)cc3c2=O)cc1 | inactive
CC(=O)Nc1ccccc1O | inactive
CC(C)=CCCC(C)CC=O (centres undefined) | inactive
CCN1CC2(COC(=O)c3ccccc3N)CCC(OC)C34C5CC6C(OC)CC(O)(C5C6OC)C(O)(C(OC)C23)C14 (centres undefined) | inactive
